This passage reports growth results from PubChem BioAssay (NCI).

Compounds without any hit were thinned out: in the full panel of roughly 83,000, 20% have a hit.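 Percent growth is the endpoint: 0 to 100 indicates growth inhibition (40 means 60% inhibition), 0 means no net growth, and negative values indicate cell death.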 Values without a mark were called inactive. Activity calls are given as the source filed them. The calls were made as follows: active = growth percent below 10; inactive = the rest.

What all share (assay): NCI-60 one-dose screen, 48 h (100 = growth as untreated, 0 = no growth, -100 = all killed)
Common to all, as to conditions: 10 µM unless noted

The test system of assay [1] is HCT-15 colon.
Assay [2] has as its system HT29 colon.
In assay [3] the test system is SNB-75 CNS.
The subject of assay [4] is SNB-19 CNS.
The test system of assay [5] is U251 CNS.
Assay [6] relates to SK-MEL-5 melanoma.
Assay [7] has as its system UACC-62 melanoma.
Assay [8] deals with LOX IMVI melanoma.
The test system of assay [9] is SK-MEL-28 melanoma.
For assay [10], the system named is PC-3 prostate.

Regarding `O=C(COc1ccc(/C=C2\CSc3ccccc3C2=O)cc1)Nc1nccs1`, the growth was 84.6% in assay [1]; 74.7% in [2]; 87.8% in assay [3]; 82.1% in [4]; 83% in assay [5]; 142% in assay [6]. For the same compound, the growth was 85.5% in assay [7], -28.3% (active) in assay [8] and 124% in assay [9].
`CN(C)CCCNc1c2ccccc2nc2ccccc12`: the growth in [1] is 94.1%; in [2], 82.8%; in assay [3], 66.9%; in assay [4], 90.5%; in assay [5], 77.1%; in assay [6], 93.2%. Also, the values for the growth in assay [7], in assay [8] and in assay [9] were 105%, 96.3% and 103%, respectively.
Turning to `NC(N)=N/N=C(/c1ccccc1)c1ccc(F)cc1`, the growth in assay [1] is 10.3%; in assay [2], -1.2% (active); in [3], 18%; in [4] it was 26.8%; in assay [5], 4.79% (active); in assay [6], -18.7% (active). The growth was 4.05% (active) in [7], 18.6% in [8] and 35.1% in assay [9].
For the compound `CC(=O)Nc1ccc(-n2c(O)c(/C=N/NC(=O)Cc3ccccc3Nc3c(Cl)cccc3Cl)sc2=S)cc1`, the growth in [1] is 103%; in assay [2], 104%; in [3] it was 89.6%; in assay [4] it was 96.4%; in assay [5], 90.4%; in assay [6] it was 96.2%. The growth was 95.4% in assay [7], 84.2% in assay [8] and 111% in [9].
As for `Oc1cccc(-c2nc(N3CCOCC3)c3c4c(sc3n2)CCCC4)c1`, the growth was 49.1% in assay [1]; 94.7% in assay [2]; 7.14% (active) in [3]; 62.3% in assay [4]; 52.7% in assay [5]; 46.6% in assay [6]. Besides, the growth is 43.8% in assay [7], 50% in [8] and 57.8% in [9].
In the case of `COc1cc2nnc3c4cccnc4[nH]c3c2cc1OC`, the growth in assay [1] was 16%; in [2], -2.61% (active); in assay [3], 51.2%; in [4], 75.7%; in assay [5], 1.26% (active); in assay [6], 93.5%. Moreover, the values for the growth in assay [7], in [8] and in assay [9] were 30.8%, 12.8% and 47.6%, respectively.
Regarding `O=c1nc2oc3ccc4ccccc4c3cc-2s1`, the growth in assay [1] was 32.4%; in assay [2], 15.2%; in [3], -16.1% (active); in assay [4] it was 31.9%; in assay [5], 12.5%; in assay [6], 10.8%. Further, the growth was 37.6% in assay [7], 33.5% in assay [8] and 56.7% in assay [9].
Turning to `COc1ccc(-c2nc3cc(C(=O)Nc4cc(OC)c(OC)c(OC)c4)ccc3n2C2CCCCC2)cc1`, the growth in assay [1] is 80.2%; in [2], 102%; in assay [3] it was 82%; in [4], 98.1%; in assay [5] it was 96.6%; in assay [6] it was 77.8%. Further, the growth in assay [7] is 80.2%; in assay [8], 95.5%; in assay [9], 97%.
`c1csc(C2=NN3C(C2)c2ccccc2OC3c2ccncc2)c1` (configuration not stated): the growth in assay [1] was 95.5%; in assay [2], 107%; in assay [3], 82.2%; in [4] it was 90.5%; in [5] it was 91.5%; in assay [6] it was 92.7%. Besides, the figures for the growth in [7], in assay [8] and in [9] were 94.1%, 89.3% and 107%, respectively.
Take `CCOC(=O)n1cc(-c2nonc2-c2cn(C)c3ncccc23)c2ccccc21`: the growth in [1] is 60.2%; in assay [2] it was 79.5%; in assay [3], 61.6%; in assay [4], 89.3%; in assay [5], 83.2%; in assay [6], 77.3%. Further, the growth was 64.6% in assay [7], 84.3% in assay [8] and 104% in assay [9].
As for `C#CCOc1ccc2ncnc(Nc3cccc(CNC(=O)C=C)c3)c2c1`, the growth in assay [1] was 104% [8.25 µM]; in [2] it was 108% [8.25 µM]; in assay [3], 88.6% [8.25 µM]; in assay [4] it was 98.1% [8.25 µM]; in assay [5] it was 94.6% [8.25 µM]; in assay [6] it was 96% [8.25 µM]. In addition, the growth in [7] was 99.6% [8.25 µM]; in assay [8], 97.3% [8.25 µM]; in [9], 97.5% [8.25 µM].
On to `COc1ccc(C(=O)COc2ccc(/C=C3\Oc4ccc(OC)cc4C3=O)cc2)cc1`, for which the growth in [1] is 102%; in assay [2] it was 110%; in assay [3], 101%; in assay [4], 92.7%; in assay [5], 93%; in assay [6], 97.5%. Further, the growth in assay [7] is 90.1%; in assay [8], 77.3%; in [9], 137%.
With `FC(F)(F)c1nc2c(NCc3ccc(-c4ccccc4)cc3)cccc2[nH]1`, the growth in assay [1] was 68.4%; in [2], 84.4%; in assay [3], 90.7%; in [4], 117%; in assay [5], 66.6%; in [6] it was 88.4%. For the same compound, the figures for the growth in assay [7], in assay [8] and in [9] were 72.1%, 82.4% and 92.1%, respectively.
As for `CCNc1ncnc2c1cnn2C1CCCO1` (configuration not stated), the growth in assay [1] was 106%; in assay [2], 119%; in assay [3], 89.4%; in assay [4], 105%; in [5], 107%; in assay [6], 105%. Also, the growth is 107% in assay [7], 111% in assay [8] and 107% in assay [9].
As to `CN1CCN(c2ccc(Nc3c4ccccc4nc4ccccc34)cc2)CC1`, the growth in [1] is 99.3%; in assay [2] it was 103%; in assay [3], 96.8%; in [4], 107%; in assay [5] it was 99.8%; in assay [6] it was 102%. Moreover, the growth is 109% in assay [7], 105% in [8] and 109% in assay [9].
Turning to `O=[N+]([O-])c1ccccc1/C=N\NC(=S)N/N=C/c1ccccc1[N+](=O)[O-]`, the growth in [1] was 35.8%; in assay [2] it was 21.5%; in assay [3], 72.4%; in assay [4], 69%; in assay [5] it was 62.7%; in [6] it was 59.1%. Further, the growth in assay [7] was 55.5%; in assay [8] it was 43.4%; in assay [9], 78.2%.
Regarding `C/C1=C\CC[C@@]2(C)O[C@H]2[C@H]2OC(=O)C(CN3CCN(CC4C(=O)O[C@H]5[C@H]4CC/C(C)=C/CC[C@@]4(C)O[C@@H]54)CC3)[C@@H]2CC1` (some centres not stated), the growth in assay [1] was 95%; in assay [2], 104%; in [3], 85.4%; in assay [4], 99.2%; in assay [5], 94%; in assay [10], 92%. The growth in assay [8] was 93.7%.
For `Cc1[nH]c(-c2cc(N)ccc2Cl)c2c1C(=O)CCCC2`, the growth in [1] was 17.7%; in assay [2], 12.8%; in assay [3], 1.7% (active); in assay [4], 35.6%; in [5], 38.5%; in [6], 1.73% (active). Also, the growth in [7] is 15.7%; in assay [8], 3.58% (active); in assay [9], 59.1%.
Turning to `Nc1ccc(-c2cc3c(Nc4ccc(Oc5cccc(C(F)(F)F)c5)c(Cl)c4)ncnc3s2)cc1`, the growth in assay [1] is 44.6%; in [2], 64%; in assay [3] it was 78.1%; in [4], 89.8%; in assay [5], 79%; in assay [6] it was 70.9%. Moreover, the growth in assay [7] is 81.9%; in [8] it was 50.1%; in [9], 83.1%.
For `Cn1cc(-c2nonc2-c2c[nH]c3ccc(F)cc23)c2cccnc21`, the growth was 62.3% in assay [1]; 99.3% in assay [2]; 56.3% in assay [3]; 90.2% in assay [4]; 84.4% in assay [5]; 78.2% in [6]. The growth in [7] was 64.4%; in assay [8], 85.3%; in assay [9], 98.4%.
Take `Cc1nn(-c2ccc(F)cc2)c2ncnc(Oc3ccc(NC(=O)Nc4ccc(Cl)c(C(F)(F)F)c4)cc3)c12`: the growth in assay [1] was 111%; in assay [2], 109%; in assay [3], 88.1%; in [4], 98.9%; in [5], 97.9%; in assay [6], 99.1%. The growth in [7] was 96.6%; in [8] it was 99.4%; in [9], 102%.
Regarding `O=c1c2c3c(sc2nc(N/N=C/c2cn(-c4ccccc4)nc2-c2ccc(Cl)cc2)n1Cc1ccccc1)CCCC3`, the growth in assay [1] was 114%; in assay [2], 110%; in [3], 102%; in [4] it was 107%; in assay [5], 111%; in [6] it was 104%. In addition, the figures for the growth in [7], in [8] and in [9] were 94.7%, 110% and 112%, respectively.
Consider `O=C1/C(=C/c2ccc(OCCCOc3ccc(Cl)cc3)cc2)N=C2SCCCN12`, for which the growth in assay [1] was 63.2%; in [2] it was 76%; in [3], 84.5%; in [4] it was 78.5%; in assay [5], 69.6%; in [10] it was 45.5%. Also, the growth in [8] is 68.3%.
Consider `Cc1ccc2c(C(C[N+](=O)[O-])c3ccco3)c(-c3ccccc3)[nH]c2c1` (configuration not stated), for which the growth in assay [1] is 19.5%; in assay [2] it was 5.24% (active); in [3] it was -5.04% (active); in assay [4], 38.5%; in [5] it was 25.8%; in assay [6] it was 35.6%. The growth in assay [7] was 35.1%; in assay [8], 23.5%; in assay [9] it was 60.3%.
`Nc1ccn(-c2ccc(Br)cc2)c(=O)n1`: the growth was 119% in assay [1]; 125% in assay [2]; 76.7% in [3]; 140% in assay [4]; 104% in assay [5]; 119% in [6]. In addition, the growth is 106% in assay [7], 105% in assay [8] and 137% in assay [9].
Turning to `C=C1c2nc3ccccc3n2C=C(c2cccc(Cl)c2)N1Cc1ccc(OC)cc1`, the growth is 25.7% in assay [1]; 99.1% in assay [2]; 16.5% in [3]; 20.4% in assay [4]; 18.4% in assay [5]; -31.1% (active) in assay [6]. The growth is 44.7% in assay [7], 37.2% in [8] and 67.7% in assay [9].
In the case of `O=C(Nc1cccc2[nH]c(C(F)(F)F)nc12)c1ccc(-n2cnnn2)cc1`, the growth in assay [1] was 99.1%; in [2], 111%; in assay [3], 100%; in assay [4], 94%; in assay [5], 94.4%; in assay [6] it was 87.2%. For the same compound, the growth in assay [7] is 34.3%; in assay [8] it was 102%; in assay [9], 120%.
Consider `COc1ccc(-n2nc(C)c3c(Nc4ccc(NC(=O)Nc5cccc(C(F)(F)F)c5)cc4)ncnc32)cc1`, for which the growth was 2.47% (active) in [1]; 1.63% (active) in assay [2]; -7.61% (active) in assay [3]; 12% in assay [4]; -49.7% (active) in assay [5]; -66.5% (active) in assay [6]. Further, the growth in assay [7] was 3.5% (active); in assay [8] it was -81.9% (active); in assay [9], 11.6%.
In the case of `CCOC(=O)n1cc(-c2nonc2-c2cn(C)c3ncccc23)c2cc(F)ccc21`, the growth is 68.8% in [1]; 83.2% in assay [2]; 64.3% in [3]; 91.6% in assay [4]; 77.2% in assay [5]; 81.5% in assay [6]. Moreover, the growth is 62.2% in assay [7], 83.8% in assay [8] and 102% in assay [9].
